# From ChEMBL document CHEMBL4513216, “Probing the Open Global Health Chemical Diversity Library for Multistage-Active Starting Points for Next-Generation Antimalarials” (ACS Infect Dis, 2020)
# In all, about 69,000 compounds went through this assay and about 8,600 (12%) showed an effect of 50% or more. Only a selection was taken, and strong results are over-represented in it overall.
# Test system: Plasmodium berghei
# Experiment: Screen against P. berghei liver stage (PbLuc), transformed with Luciferase, at 10uM
# Assay type: functional, HepG2
# Details: tested at 10 uM
row,SMILES,INHIBITION [%]
1,Cc1ccc(S(=O)(=O)n2ccn(C(=O)COc3ccccc3)c2=O)cc1,44.1
2,Cc1ccccc1CNCc1cc(Cl)ccc1O,15
3,CN(CCO)CC1COCCN1C(=O)C1(c2cccs2)CCCC1 (configuration not stated),14.9
4,Cc1cc(=O)[nH]c(SCC(=O)N(C)CC2Cc3ccccc3CN2C)n1 (configuration not stated),50.2
5,Cc1cccc(N2CCC3(CCN(C(=O)c4cccnc4)CC3)C2)n1,19.5
6,N#Cc1nccnc1N1CCC(Cc2ccccc2)C1 (configuration not stated),0.672
7,COCC(=O)N(C)Cc1nc(N2CCCC2)ncc1-c1ccncc1,52
8,Cc1ccccc1[C@@H]1CN(Cc2ccc(C(F)(F)F)nc2)C[C@H]1C(=O)O,59.7
9,CN1CCN(CC2(O)CCCN(S(=O)(=O)c3cn[nH]c3)CC2)CC1 (configuration not stated),29.6
10,CCNC(=O)[C@@H]1C[C@@H](NC(=O)c2ccsc2)CN1CCCSC,-16.9
11,Cc1ccc(C(C(=O)O)N2CCCN(Cc3ccccn3)CC2)c(F)c1 (configuration not stated),-1.49
12,Cc1noc(-c2ccnc(Oc3ccc(CN4CCCC4)cc3F)c2)n1,87.4
13,CCn1ncnc1CN1CCC(CNC(=O)c2cccnc2O)C1 (configuration not stated),-11.3
14,COCC(=O)NC(C)Cc1cccc(OC)c1 (configuration not stated),15.5
15,CCNC(=O)NC(C)c1nc(-c2ccc(Br)cc2)no1 (configuration not stated),33.5
16,O=C(C1CCCO1)N1CCC2(CC1)COCCN(Cc1ccncc1)C2 (configuration not stated),5.44
17,Cc1cc(-c2nccs2)nc(C2CCN(Cc3ccncc3)CC2)n1,26.7
18,Cc1noc(NCc2cn(C)nc2-c2cccnc2)n1,41.5
19,O=C(c1cc[nH]n1)N1CCOCC2(C1)CN(c1ccccc1)C(=O)CO2 (configuration not stated),-14.2
20,CCOc1cc(C)nc(N2CCN(C(=O)c3cc[nH]n3)CC2)n1,40
21,Cc1nnc(CN2CCN(Cc3nccn3C)CC2)n1C,59.3
22,CC(=O)N1CCC2(CCCN(C(=O)c3ccc(Cl)c(C(F)(F)F)c3)C2)C1 (configuration not stated),28.7

row,SMILES,INHIBITION [%]
1,CC(=O)N1CCCN(C(=O)c2ccc(Cn3ccccc3=O)o2)CC1,19.45
2,Cc1cc(C)n(-c2cncc(NCCNC(=O)C(C)C)n2)n1,-23.5
3,Cc1ccc(C(=O)NCCCn2cncn2)c(=O)[nH]1,4.41
4,COc1ccc2c(c1)OCC(Cc1ccc(N)cn1)C2 (configuration not stated),-93
5,CN1CCN(c2ccc3ccc(C(=O)N4CCCCO4)cn23)CC1,-12.4
6,CCCc1nc(NC2(COC)CCCC2)c2cnn(C)c2n1,22.6
7,COc1cccc(OC)c1OCCN1C(=O)CCNC1=O,25.8
8,O=C(c1ccc2c(c1)CCC2)N1CCC(c2n[nH]c(C3CC3)n2)CC1,-19.6
9,CCN1CCN(c2ccc(CNC(=O)c3cc(C)on3)cn2)CC1,25.6
10,CCCNC(=O)c1cccc(CNCc2csc(CC)n2)c1,12.3
11,Cc1ccc(Cl)c(C)c1NC(=O)N1CCCN(Cc2ccccn2)CC1,46.3
12,Cc1ccsc1CNC(=O)c1ccc(N2CCNC2=O)cc1,25.2
13,Cc1ncccc1NC(=O)C1=NOC2(CCN(Cc3nccs3)C2)C1 (configuration not stated),9.1
14,CN(C)c1cc2c(nn1)CCN(C(=O)c1cc3c(s1)CCCC3)C2,-2.13
15,Cn1c(CN2CCOCC2)cc(=O)c(O)c1CN1CCCCC1,30.2
16,c1cncc(CN2CCn3cc(Cn4cccn4)nc3C2)c1,31.7
17,CC(=O)N1CCCN(C(=O)NCC2(c3cccs3)CCCC2)CC1,23.9
18,CC1CCC(NC(=O)c2nn(C)cc2Br)CC1 (configuration not stated),65.2
19,NC(=O)NC(=O)CCn1ccc(-c2ccc(F)cc2)n1,16.2
20,Cc1cc(-c2ccc(=O)n(C3CCN(S(=O)(=O)N(C)C)CC3)n2)c(C)o1,-25.3
21,COc1cccc(CNC(=O)CCOc2ccccc2C)c1,2.43
22,O=C(NCCNc1ccc(C(F)(F)F)cn1)c1ccoc1,22.8

row,SMILES,INHIBITION [%]
1,Cc1nnc2n1CCN(Cc1ncc(-c3ccc(F)cc3)o1)C2,46.1
2,CCN(CC)C(=O)[C@@H]1C[C@@H](NC(=O)c2cccn2C2CC2)CN1C,20.5
3,CN(C)CC(=O)N1CCN(c2cc(N3CCCC3CO)ncn2)CC1 (configuration not stated),-5.1
4,Cc1cc(Cc2ccccc2)cc(C2CCCNC2)n1 (configuration not stated),28.5
5,CCNc1ncc(C(=O)NC(c2ccccc2)c2ccco2)cn1 (configuration not stated),33.4
6,CS(=O)(=O)CCC(=O)Nc1cc(F)ccc1OCC1CCCO1 (configuration not stated),-14
7,CCOCC1CN(c2ccncn2)Cc2cnn(CC)c21 (configuration not stated),5.67
8,COCc1nc(N(C)C)ncc1C(=O)NC(C)C,-1.58
9,CC(C)CN1CC2(CCN(C(=O)C(O)c3cccc(Cl)c3)CC2)CC1=O (configuration not stated),-28.9
10,O=C(CN1CC(c2nc(C3CC3)no2)C1)N1CCOCC1,29.7
11,O=C(C1CCCO1)N1CCC(Cn2cc(C3CCCC3)nn2)CC1 (configuration not stated),34.2
12,Cc1ccc(CN2CCN(c3ncccc3C(N)=O)CC2CCO)cc1 (configuration not stated),36.5
13,CC(=O)NC[C@]1(O)CCN(C(=O)c2ccc(F)c(Cl)c2)C[C@H]1O,18.9
14,Cc1noc(C)c1CN1CC[C@H]2[C@@H]1CCC(=O)N2CC1CCOCC1,6.67
15,CC(C)C(NC(=O)NCCNc1ccccn1)c1cccs1 (configuration not stated),50.4
16,COc1ccc(C(C)NCc2ccc(OC)c(OC)c2OC)cc1F (configuration not stated),67.1
17,O=C(CCc1ccccc1)C1CCCN(Cc2cncn2C2CC2)C1 (configuration not stated),27.4
18,O=C(c1ccsc1)N1CCCC(c2cc(C(F)(F)F)[nH]n2)C1 (configuration not stated),57.2
19,Cc1cc(CNC(=O)NCCC(=O)N2CCCc3ccccc32)no1,17.1
20,Cc1noc(CNC(=O)CN(C)c2nc3ccccc3s2)n1,-4.01
21,CN1CCCC(CCC(=O)N2CCc3sc(C(=O)N(C)C)cc3C2)C1 (configuration not stated),73.6
22,Cc1sc2c(C3CCCNC3)nc(Nc3cccc(F)c3)n2c1C (configuration not stated),36.5

row,SMILES,INHIBITION [%]
1,COc1ccccc1CNC(=O)CN(C)C(C)c1nccs1 (configuration not stated),-45.6
2,Cc1cc2ccccc2n1CCC(=O)NCc1ncc[nH]1,20.5
3,Cc1cc(C2CCCN(S(=O)(=O)c3cn[nH]c3)C2)ccn1 (configuration not stated),19.6
4,CN(C)c1cc(C2CCCN(S(=O)(=O)c3cn[nH]c3)C2)ccn1 (configuration not stated),85.7
5,Cc1ccc(CCc2nc(C3CCOC3)no2)o1 (configuration not stated),29
6,COc1cccc(-c2cccc(CN3C[C@H]4CC[C@@H](C3)N(C)C4=O)c2)c1,61
7,NC(=O)COc1ccc(CNCc2cc(F)ccc2F)cc1,1.56
8,CC(C)Cc1nnc(NC(=O)NC(CCO)c2cccs2)s1 (configuration not stated),36
9,CN1CCOC(C(=O)Nc2ccc3[nH]nnc3c2)C1 (configuration not stated),59.7
10,COCCC(=O)N1CCCC1c1csc(Nc2ccccn2)n1 (configuration not stated),30.8
11,O=C(NC1CCCC1)N1C[C@H]2CN(c3ccncc3)C[C@@]2(C(=O)O)C1,28.7
12,O=C(NCc1nnc2n1CCC2)c1ccc(C2CCCO2)s1 (configuration not stated),-1.7
13,CCCN1CCC(NC(=O)c2ccc(F)cc2I)CC1,46.8
14,NC(=O)CN(Cc1ccc(Br)cc1)C(=O)c1ccncc1,-9.51
15,CCn1cncc1CNc1ccc(-c2nc(CC(C)C)no2)cn1,52
16,O=C(Cc1csc(-c2ccoc2)n1)NCCCN1CCCCC1,-55.1
17,Cc1nc(CN2CCN3C[C@H](Oc4cncnc4)C[C@H]3C2)cs1,88.3
18,CCc1nc2ccccc2c(=O)n1CC1(O)CCN(C(=O)COC)CC1,7.52
19,Cc1nn(CCO)cc1CN1CCC(N2CCC(O)CC2)CC1,50.5
20,O=C(c1ccc(F)cc1Cl)N1CCC(Nc2cccnn2)CC1,41.4
21,CC(=O)N1CCC2(CC1)C(=O)N(CC1CCN(C)CC1)c1ccccc12,-4.82
22,Fc1ccc(-c2n[nH]cc2CNCCn2cccn2)cc1,77.6

row,SMILES,INHIBITION [%]
1,Cc1nc(C)c(C(=O)NCCOc2ccc(C(F)(F)F)cn2)o1,64.4
2,N[C@H]1CN(C(=O)c2ccc(Cl)cc2O)C[C@@H]1C1CC1,61
3,O=c1c2sccc2nc2n1CCN(Cc1cc(F)ccc1F)CC2,3.91
4,Cc1csc(CCNCc2cnc3c(c2)c(C)nn3C)n1,-14.8
5,CC(C)COc1ccccc1CN(C)C(=O)c1cc(=O)[nH]c(=O)[nH]1,10.6
6,O=C1COC2(COCCN(Cc3ccsc3)C2)CN1c1ccoc1 (configuration not stated),12.4
7,COC[C@@]12CCO[C@@H]1CCN(C(=O)c1ccc(F)c(F)c1)C2,-30.6
8,NCCc1nc(N[C@@H](CO)c2ccccc2)c2ccccc2n1,31.9
9,O=C(c1ccnnc1)N1C[C@@H](OCc2cccnc2)[C@H]2OCCC[C@H]21,37.1
10,Cc1nccn1CCCNc1ncccc1C#N,18.4
11,CNC(=O)c1ccc(CN(C(C)C)C(C)C)o1,47.9
12,CCCc1cc(CN(C)C2CSCCSC2)n[nH]1,51.1
13,Cn1ncc2c(NC3CN4CCC3CC4)nc(-c3ccncc3)nc21 (configuration not stated),53.2
14,CC(=O)N1CC[C@H]2OCC[C@@H](C(=O)NCc3ccco3)[C@@H]2C1,18.3
15,COc1cccc(CN(C)c2ncc(C(N)=O)cc2Cl)c1,26.9
16,Nc1cc(C(=O)N2CCCC(C(=O)CCc3ccccc3)C2)ccn1 (configuration not stated),49.3
17,COc1ccc(CNC(Cc2ccsc2)c2ccc(C)cn2)cc1OC (configuration not stated),44.3
18,CCS(=O)(=O)N(C)C1CCN(C(=O)c2ccc(Cl)cc2)CC1,47.4
19,CC(C)(C)C(=O)c1ccsc1NC(=O)CCNC(=O)c1ccco1,75.8
